# The list is not random: actives were taken first. Their share in the collection is about 1.9%.
# RecA splice inh: blocks M. tuberculosis RecA intein splicing | P9WHJ3 | AID 2221 | cell-free RecA intein splicing, fluorescence | 290,000 tested, 0.75% active | inhibition, % (no concentration beside the values); in the data active means inhibition above about 30%; inconclusive means no clear call, values can overlap the other calls
# Target sequence (P9WHJ3 whole entry, looked up, canonical isoform): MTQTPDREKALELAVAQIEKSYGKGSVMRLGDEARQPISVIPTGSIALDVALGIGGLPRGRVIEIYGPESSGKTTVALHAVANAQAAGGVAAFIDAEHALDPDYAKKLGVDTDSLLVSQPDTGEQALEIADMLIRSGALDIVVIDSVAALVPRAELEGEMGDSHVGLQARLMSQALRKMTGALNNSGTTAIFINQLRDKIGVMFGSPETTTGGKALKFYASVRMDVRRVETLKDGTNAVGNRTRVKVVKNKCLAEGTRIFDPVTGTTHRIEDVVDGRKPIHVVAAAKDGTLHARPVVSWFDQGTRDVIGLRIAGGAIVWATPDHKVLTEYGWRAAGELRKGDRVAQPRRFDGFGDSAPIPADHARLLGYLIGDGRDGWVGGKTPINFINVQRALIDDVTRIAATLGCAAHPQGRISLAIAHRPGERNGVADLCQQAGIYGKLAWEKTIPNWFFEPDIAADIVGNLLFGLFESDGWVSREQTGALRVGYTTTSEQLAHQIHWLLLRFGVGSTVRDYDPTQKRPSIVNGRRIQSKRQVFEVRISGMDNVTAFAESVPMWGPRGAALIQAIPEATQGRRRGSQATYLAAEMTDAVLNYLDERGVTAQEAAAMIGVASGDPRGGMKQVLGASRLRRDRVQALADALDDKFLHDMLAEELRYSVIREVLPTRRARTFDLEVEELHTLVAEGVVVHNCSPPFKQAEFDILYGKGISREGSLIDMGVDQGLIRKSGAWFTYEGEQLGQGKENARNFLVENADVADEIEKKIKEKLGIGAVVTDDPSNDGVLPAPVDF
# PrPC surface inh: cell surface PrPC inhibition, primary TR-FRET screen | inhibition, % at 13.8 µM | TR-FRET read-out | P04156 | 370,000 tested, 0.43% active; in the data active means inhibition above about 24%
# BJeLR viability: kills HRASV12-expressing BJeLR cells. BJeLR (HRASV12) viability, CellTiter-Glo ATP luminescence, 48 h. inhibition, % (no concentration beside the values). 300,000 tested, 0.17% active. AID 1554; in the data active means inhibition above about 50%; inconclusive means no clear call, values can overlap the other calls
# PrP 5UTR inh: inhibition of PrP 5' UTR reporter expression | cell-based PrP 5' UTR mRNA reporter, plate reader | inhibition, % (test concentration not listed) | 340,000 tested, 0.35% active | AID 488862; in the data active means inhibition above about 52%
# PriA SSB inh: inhibitors of Klebsiella pneumoniae PriA binding to SSB C-terminal tail; AlphaScreen SSBct-PriA binding, biotinylated peptide; inhibition, % at 33 µM; 430,000 tested, 0.6% active; in the data active means inhibition mostly above about 37%, no sharp cut-off; inactive means mostly below about 20%
# PfHsp40 rescue: rescue of PfHsp40-mediated yeast toxicity; S. cerevisiae expressing PfHsp40, growth rescue, ATP luminescence; growth rescue, % at 12.5 µM; 340,000 tested, 0.68% active; in the data active means growth rescue above about 28%, passing the limit was not always enough; inconclusive means no clear call, values can overlap the other calls;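 further: yeast W303a lacking pdr1 and pdr3 grown in galactose medium; growth measured after three days at 30 °C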
# Hits are given with their value; – = inactive; ? = inconclusive; · = not tested or not shown; ! = not confirmed by another sample.
SMILES,RecA splice inh,PrPC surface inh,BJeLR viability,PrP 5UTR inh,PriA SSB inh,PfHsp40 rescue
COc1cc(C(=O)Nc2ccccc2-c2ccccc2)on1,·,·,·,·,–,·
O=C1C2CC=CCC2C(=O)N1C1CN(S(=O)(=O)CCc2ccccc2)C1 (stereo not drawn),·,·,·,·,–,·
COCC(=O)N1C2CCC1CC(SC)C2 (stereo not drawn),·,·,·,·,–,·
CC1=CC(=O)CC(=O)N1CC(=O)Nc1nc(-c2ccccn2)cs1,·,·,·,·,84.0,·
COC(=O)c1ccccc1,·,–,·,·,·,·
C=CCN[C@H]1CCN(C)C1=O,·,·,·,·,–,·
Cc1ccc(S(=O)(=O)NCCc2ccc3c(c2)CCCN3C)cc1Cl,·,·,·,·,38.0,·
Cc1ccc(C(=O)Oc2ccc(C(=O)COC(=O)C3CC(=O)N(Cc4ccco4)C3)cc2)cc1 (stereo not drawn),–,·,–,–,–,–
COc1cc(C2C(C#N)=C(N)Oc3n[nH]c(C)c32)ccc1OC(=O)c1ccccc1 (stereo not drawn),38.4,–,–,–,–,–
O=C(Nc1cccc(C(F)(F)F)c1)c1cccnc1NCCc1ccccc1,–,–,–,–,–,389
COc1ccc(Cl)cc1S(=O)(=O)Nc1ccncc1,–,–,–,–,–,–
Cc1ccc2oc(C(=O)N(Cc3ccc(N(C)C)cc3)C3CCS(=O)(=O)C3)c(C)c2c1 (stereo not drawn),–,–,–,–,43.5,–
CC(=NNC(=O)c1cccc(F)c1)c1cccc(NC(=O)c2ccc(F)cc2)c1,·,·,·,·,–,·
CCC(=O)NC(c1cc(Cl)c2cccnc2c1O)C(C)C (stereo not drawn),·,–,·,–,–,247
C=CCOC(Cn1ccnc1)c1ccc(Cl)cc1Cl (stereo not drawn),·,–,·,–,–,326.2
O=C(NCc1nnc(SCC(=O)N2CCOCC2)o1)c1ccccc1,·,–,·,·,56,·
O=C(/C=C/c1ccccc1)NC(=S)NNC(=O)c1cnccn1,–,–,–,–,83,–
O=C(NN=Cc1ccncc1)c1cccc(S(=O)(=O)N2CCCC2)c1,·,·,·,·,–,·
CCCc1cc(NCc2ccccn2)n2nc(C)c(-c3ccccc3)c2n1,–,–,–,–,–,67
Nc1n[nH]c(C(=O)N/N=C\c2cccs2)n1,·,·,·,·,50,·
Cc1cc(CNC(=O)Nc2ccc3c(c2)OCO3)c(C)o1,·,·,·,·,39,·
O=C(NCc1ccc(OC(F)(F)F)cc1)c1cc(-c2ccccc2)nn1CC1CC(c2cccnc2)=NO1 (stereo not drawn),–,–,–,–,–,65
CCN(C[C@H]1N[C@@](Cc2ccccc2)(C(=O)OC)[C@H]2C(=O)N(Cc3ccccc3)C(=O)[C@@H]12)S(=O)(=O)c1ccc(C(C)(C)C)cc1,·,–,·,–,–,–
O=C(Nc1nc(-c2ccccn2)cs1)c1cc(S(=O)(=O)N2CCOCC2)c(Cl)cc1Cl,·,·,·,·,76,·
COc1ccc(C=NNC(=O)c2ccc(Cn3cc([N+](=O)[O-])cn3)o2)c(OC)c1C,·,·,·,·,–,·
SMILES,RecA splice inh,PrPC surface inh,BJeLR viability,PrP 5UTR inh,PriA SSB inh,PfHsp40 rescue
O=C(CSC1=NNC(c2ccccn2)S1)Nc1ccc(C(F)(F)F)cc1 (stereo not drawn),–,–,–,–,–,–
COc1ccc(C(C)=NNC(=O)CNC(=O)/C=C\c2ccccc2OC)c(OC)c1,·,·,·,·,–,·
CN(Cc1ccccc1)c1oc(COc2ccccc2F)nc1C#N,–,–,–,–,51,–
CC(C)C1/C(=N/O)CC(c2ccccc2)NC1c1ccccc1 (stereo not drawn),–,–,–,–,·,49
O=c1c2ccccc2[nH]c2ccccc12,·,–,–,–,–,–
CC(=O)/C(=N/Nc1ccccc1[N+](=O)[O-])N1CCCc2ccccc21,–,–,–,·,·,·
O=S(=O)(c1ccccc1)N1CCC(c2ccccn2)C1 (stereo not drawn),·,·,·,·,40.0,·
CCc1ccc(NC(=O)c2ccc(OC)c([N+](=O)[O-])c2)cc1,–,–,–,–,–,–
O=C(NC1CCCC1)N1CC(Oc2nccs2)C1,·,·,·,·,–,·
CCOc1cc(/C=C(\C#N)C(=O)Nc2cccc(C(=O)O)c2)ccc1OCc1ccccc1Cl,·,–,–,–,–,–
Cn1nc(C(C)(C)C)cc1C(=O)Sc1cccc(Br)c1,43,–,–,–,–,–
CC1CCCC(C)N1C(=O)c1ccc2c(c1)S(=O)(=O)c1ccccc1C2=O (stereo not drawn),–,–,–,–,–,70
O=S(=O)(Nc1cccc(-c2cnc3n2CCC3)c1)c1cccc(C(F)(F)F)c1,·,·,·,·,–,·
COc1ccc(Nc2ccc(S(=O)(=O)N3CCCCCC3)cc2[N+](=O)[O-])cc1,–,–,–,–,45.9,–
COc1ccc(S(=O)(=O)NCCNc2cc(-n3ccnc3C)nc(C)n2)cc1Cl,·,·,·,·,–,·
Cc1ccccc1C(=O)N1CCN(CCNC(=O)C(=O)Nc2ccc(Br)cc2)CC1,–,–,–,–,39.0,–
c1ccc(CSc2ccc(-c3ccccn3)nn2)nc1,–,–,–,–,89,416
COc1cccc(Oc2cc(NN3CCCCC3)c([N+](=O)[O-])cc2[N+](=O)[O-])c1OC,–,–,–,–,47.9,–
Cc1c(C(=O)N(Cc2ccc(N(C)C)cc2)CC2CCCO2)oc2ccccc12 (stereo not drawn),–,–,–,–,57.1,–
O=C(NC(=S)NC1CCCCCC1)c1cncc(Br)c1,–,–,–,–,–,33.2
c1cc2c(cc1CNc1ccc(N3CCOCC3)cc1)OCO2,·,–,·,–,48,–
COc1ccc(CCCC(=O)NCCc2ccccc2)c(C)c1,–,–,–,–,–,40
CCCN1CCCc2cc(CCNS(=O)(=O)CCC)ccc21,·,·,·,·,112.1,·
Cc1ccc(C)c(NC2=C(Cl)C(=O)OC2OC(=O)c2ccco2)c1 (stereo not drawn),46.0,–,–,–,–,–
CN(C(=O)c1ccc(-c2ccccc2Cl)o1)C1CCS(=O)(=O)C1 (stereo not drawn),·,·,·,·,–,·
CNc1nc(SCc2ccc(C)cc2)nc2c1CCCC2,–,–,–,–,–,198.9
Cc1ccc(S(=O)(=O)N2CCN(CCn3cccn3)CC2)s1,·,·,·,·,–,·
CCCCC(=O)NC(c1ccc(OC)cc1)c1ccc2cccnc2c1O (stereo not drawn),·,–,·,·,·,·
COc1ccccc1CCNC(=O)CSc1ccc(-c2ccc3c(c2)OCO3)nn1,·,·,·,·,67,·
CC(=NNC(=S)N1CCC1)c1ccccn1,·,–,·,–,72.0,34.3
